Measured values as given in the supplement of paper PMC12808144.
Unmarked numbers belong to inactive results.

Key:
NHEM-hTERT = test: cell viability relative to DMSO control (fraction of DMSO control); higher = less cytotoxic, active = 0.5 or less; conditions: 1 µM; 120 h
Method in brief: (§1)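 Luminescence from ATPlite 1step was read after 120 h in 384-well plates carrying 315 approved anti-cancer drugs (TargetMol), acoustically pre-spotted to give 1 µM in duplicate. Cells were seeded in 40 µl per well: 2500/well NHEM-hTERT immortalized melanocytes and 1500/well patient-derived Mel-DCC-11 and Mel-DCC-11-R, its resistant subline, which was assayed alone and with 8 µM of its selecting drug. Viability was normalised to vehicle-treated controls and averaged across duplicate wells.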

Mel-DCC-11-R = test: cell viability relative to DMSO control (fraction of DMSO control); higher = less cytotoxic, active = 0.8 or less; conditions: 1 µM, 120 h
Method in brief: as §1

What does the source list for `COC(=O)Nc1nc2ccc(C(=O)c3cccs3)cc2[nH]1` [Nocodazole]?
cell viability (NHEM-hTERT): 0.63; cell viability (Mel-DCC-11-R; vemurafenib co-treatment 0 µM): 0.823; cell viability (Mel-DCC-11-R; vemurafenib co-treatment 8 µM): 0.518 (active)

How did the cell viability (NHEM-hTERT) turn out when `CC/C(=C(\c1ccccc1)c1ccc(OCCN(C)C)cc1)c1ccccc1.O=C(O)CC(O)(CC(=O)O)C(=O)O` [Tamoxifen Z-isomer citrate] was run?
The cell viability was 0.977.

What about the cell viability (Mel-DCC-11-R; vemurafenib co-treatment 0 µM) of the same molecule?
The cell viability was 0.873.

What about the cell viability (Mel-DCC-11-R; vemurafenib co-treatment 8 µM) of the same molecule?
The cell viability was 1.16.

What does the source list for `CCCCCCCCCCCC1=C(O)C(=O)C=C(O)C1=O` [Embelin]?
cell viability (NHEM-hTERT): 1.01; cell viability (Mel-DCC-11-R; vemurafenib co-treatment 0 µM): 1.07; cell viability (Mel-DCC-11-R; vemurafenib co-treatment 8 µM): 1.15

With `C=C[C@H]1[C@@H](O[C@@H]2O[C@H](CO)[C@@H](O)[C@H](O)[C@H]2O)OC=C2C(=O)OCC[C@]21O` [Swertiamarin] as the molecule, how does the cell viability (NHEM-hTERT) read?
The cell viability was 0.942.

What about the cell viability (Mel-DCC-11-R; vemurafenib co-treatment 0 µM) of the same molecule?
The cell viability was 0.976.

What about the cell viability (Mel-DCC-11-R; vemurafenib co-treatment 8 µM) of the same molecule?
The cell viability was 1.2.

With `Cl.Cl.O=C1c2c(O)ccc(O)c2C(=O)c2c(NCCNCCO)ccc(NCCNCCO)c21` [Mitoxantrone hydrochloride] as the molecule, how does the cell viability (NHEM-hTERT) read?
The cell viability was 0.797.

What about the cell viability (Mel-DCC-11-R; vemurafenib co-treatment 0 µM) of the same molecule?
The cell viability was 1.14.

And the cell viability (Mel-DCC-11-R; vemurafenib co-treatment 8 µM)?
The cell viability was 0.477 (active).

With `CC[C@@H](CO)NCCN[C@@H](CC)CO.Cl.Cl` [Ethambutol dihydrochloride] as the molecule, how does the cell viability (NHEM-hTERT) read?
The cell viability was 1.2.

What about the cell viability (Mel-DCC-11-R; vemurafenib co-treatment 0 µM) of the same molecule?
Its cell viability is 0.965.

And the cell viability (Mel-DCC-11-R; vemurafenib co-treatment 8 µM)?
The cell viability was 1.08.

For `CCC1=C[C@@H]2CN(C1)Cc1c([nH]c3ccccc13)[C@@](C(=O)OC)(c1cc3c(cc1OC)N(C)[C@H]1[C@@](O)(C(=O)OC)[C@H](OC(C)=O)[C@]4(CC)C=CCN5CC[C@]31[C@@H]54)C2.O=C(O)[C@H](O)[C@@H](O)C(=O)O.O=C(O)[C@H](O)[C@@H](O)C(=O)O` [Vinorelbine Tartrate], which cell viability (NHEM-hTERT) is on record?
Its cell viability is 0.644.

And the cell viability (Mel-DCC-11-R; vemurafenib co-treatment 0 µM)?
Its cell viability is 1.04.

And the cell viability (Mel-DCC-11-R; vemurafenib co-treatment 8 µM)?
Its cell viability is 0.703 (active).

How did the cell viability (NHEM-hTERT) turn out when `CCc1c2c(nc3ccc(OC(=O)N4CCC(N5CCCCC5)CC4)cc13)-c1cc3c(c(=O)n1C2)COC(=O)[C@]3(O)CC.Cl.O.O.O` [Irinotecan hydrochloride trihydrate] was run?
The cell viability was 0.875.

What about the cell viability (Mel-DCC-11-R; vemurafenib co-treatment 0 µM) of the same molecule?
Its cell viability is 1.32.

What about the cell viability (Mel-DCC-11-R; vemurafenib co-treatment 8 µM) of the same molecule?
The cell viability was 0.937.

Which cell viability (NHEM-hTERT) does the source give for `CNC(=O)c1cc(Oc2ccc(NC(=O)Nc3ccc(Cl)c(C(F)(F)F)c3)cc2)ccn1` [Sorafenib] here?
Its cell viability is 1.02.

What about the cell viability (Mel-DCC-11-R; vemurafenib co-treatment 0 µM) of the same molecule?
The cell viability was 0.898.

What about the cell viability (Mel-DCC-11-R; vemurafenib co-treatment 8 µM) of the same molecule?
The cell viability was 1.2.

How did the cell viability (NHEM-hTERT) turn out when `Nc1ccccc1NC(=O)c1ccc(CNC(=O)OCc2cccnc2)cc1` [Entinostat] was run?
The cell viability was 0.554.

What about the cell viability (Mel-DCC-11-R; vemurafenib co-treatment 0 µM) of the same molecule?
The cell viability was 0.989.

And the cell viability (Mel-DCC-11-R; vemurafenib co-treatment 8 µM)?
Its cell viability is 1.01.

Which results are given for `COc1cc2c(cc1O)CC[C@@H]1[C@@H]2CC[C@]2(C)[C@@H](O)CC[C@@H]12` [2-Methoxyestradiol]?
cell viability (NHEM-hTERT): 0.87; cell viability (Mel-DCC-11-R; vemurafenib co-treatment 0 µM): 1.29; cell viability (Mel-DCC-11-R; vemurafenib co-treatment 8 µM): 0.985

Which results are given for `CN(Cc1cnc2nc(N)nc(N)c2n1)c1ccc(C(=O)N[C@@H](CCC(=O)O)C(=O)O)cc1` [Methotrexate]?
cell viability (NHEM-hTERT): 0.976; cell viability (Mel-DCC-11-R; vemurafenib co-treatment 0 µM): 0.993; cell viability (Mel-DCC-11-R; vemurafenib co-treatment 8 µM): 1.14

With `Cc1nc(Nc2ncc(C(=O)Nc3c(C)cccc3Cl)s2)cc(N2CCN(CCO)CC2)n1` [Dasatinib] as the molecule, how does the cell viability (NHEM-hTERT) read?
Its cell viability is 0.513.

And the cell viability (Mel-DCC-11-R; vemurafenib co-treatment 0 µM)?
The cell viability was 1.59.

What about the cell viability (Mel-DCC-11-R; vemurafenib co-treatment 8 µM) of the same molecule?
The cell viability was 1.58.

What does the source list for `CCCCCCCCCCCCCC(=O)[O-].CCCCCCCCCCCCCC(=O)[O-].N[C@@H]1CCCC[C@H]1N.[Pt+2]` [Miriplatin]?
cell viability (NHEM-hTERT): 1.03; cell viability (Mel-DCC-11-R; vemurafenib co-treatment 0 µM): 1.04; cell viability (Mel-DCC-11-R; vemurafenib co-treatment 8 µM): 1.03

Which cell viability (NHEM-hTERT) does the source give for `C#Cc1cccc(Nc2ncnc3cc(OCCOC)c(OCCOC)cc23)c1` [Erlotinib] here?
The cell viability was 1.02.

What about the cell viability (Mel-DCC-11-R; vemurafenib co-treatment 0 µM) of the same molecule?
Its cell viability is 1.03.

What about the cell viability (Mel-DCC-11-R; vemurafenib co-treatment 8 µM) of the same molecule?
Its cell viability is 0.732 (active).

Which cell viability (NHEM-hTERT) does the source give for `O=C(c1ccc(F)c(F)c1Nc1ccc(I)cc1F)N1CC(O)([C@@H]2CCCCN2)C1` [Cobimetinib] here?
The cell viability was 0.715.

And the cell viability (Mel-DCC-11-R; vemurafenib co-treatment 0 µM)?
Its cell viability is 0.309 (active).

What about the cell viability (Mel-DCC-11-R; vemurafenib co-treatment 8 µM) of the same molecule?
The cell viability was 0.302 (active).

How did the cell viability (NHEM-hTERT) turn out when `C[C@H](Nc1ncnc2nc[nH]c12)c1cc2cccc(Cl)c2c(=O)n1-c1ccccc1` [Duvelisib] was run?
Its cell viability is 0.912.

And the cell viability (Mel-DCC-11-R; vemurafenib co-treatment 0 µM)?
The cell viability was 1.21.

And the cell viability (Mel-DCC-11-R; vemurafenib co-treatment 8 µM)?
The cell viability was 0.864.

Which cell viability (NHEM-hTERT) does the source give for `CCOC(=O)c1ccc(C#Cc2ccc3c(c2)C(C)(C)CCS3)nc1` [Tazarotene] here?
Its cell viability is 1.16.

What about the cell viability (Mel-DCC-11-R; vemurafenib co-treatment 0 µM) of the same molecule?
The cell viability was 1.09.

And the cell viability (Mel-DCC-11-R; vemurafenib co-treatment 8 µM)?
The cell viability was 1.23.

Which cell viability (NHEM-hTERT) does the source give for `O=[N+]([O-])c1cncn1CCN1CCOCC1` [Nimorazole] here?
Its cell viability is 1.14.

And the cell viability (Mel-DCC-11-R; vemurafenib co-treatment 0 µM)?
The cell viability was 1.02.

And the cell viability (Mel-DCC-11-R; vemurafenib co-treatment 8 µM)?
The cell viability was 1.08.

For `COc1cccc2c1C(=O)c1c(O)c3c(c(O)c1C2=O)C[C@@](O)(C(=O)CO)C[C@@H]3O[C@H]1C[C@H](N)[C@@H](O)[C@H](C)O1.Cl` [Epirubicin hydrochloride], which cell viability (NHEM-hTERT) is on record?
The cell viability was 0.647.

And the cell viability (Mel-DCC-11-R; vemurafenib co-treatment 0 µM)?
Its cell viability is 0.426 (active).

And the cell viability (Mel-DCC-11-R; vemurafenib co-treatment 8 µM)?
Its cell viability is 0.183 (active).

For `N#Cc1ccnc(N2C(=O)CC[C@H]2C(=O)N(c2cncc(F)c2)[C@H](C(=O)NC2CC(F)(F)C2)c2ccccc2Cl)c1` [Ivosidenib], which cell viability (NHEM-hTERT) is on record?
The cell viability was 1.27.

And the cell viability (Mel-DCC-11-R; vemurafenib co-treatment 0 µM)?
The cell viability was 1.25.

What about the cell viability (Mel-DCC-11-R; vemurafenib co-treatment 8 µM) of the same molecule?
The cell viability was 1.06.

Which results are given for `CN(C)C(=N)N=C(N)N.Cl` [Metformin hydrochloride]?
cell viability (NHEM-hTERT): 1.07; cell viability (Mel-DCC-11-R; vemurafenib co-treatment 0 µM): 0.843; cell viability (Mel-DCC-11-R; vemurafenib co-treatment 8 µM): 1.08

Which cell viability (NHEM-hTERT) does the source give for `C/C(=C\c1csc(C)n1)[C@@H]1C[C@@H]2O[C@]2(C)CCC[C@H](C)[C@H](O)[C@@H](C)C(=O)C(C)(C)[C@@H](O)CC(=O)N1` [Ixabepilone] here?
The cell viability was 0.595.

What about the cell viability (Mel-DCC-11-R; vemurafenib co-treatment 0 µM) of the same molecule?
The cell viability was 0.67 (active).

What about the cell viability (Mel-DCC-11-R; vemurafenib co-treatment 8 µM) of the same molecule?
Its cell viability is 0.377 (active).

Which cell viability (NHEM-hTERT) does the source give for `CC(C)NCC(O)COc1cccc2ccccc12.Cl` (stereo not given) [Propranolol hydrochloride] here?
The cell viability was 1.16.

What about the cell viability (Mel-DCC-11-R; vemurafenib co-treatment 0 µM) of the same molecule?
The cell viability was 0.858.

And the cell viability (Mel-DCC-11-R; vemurafenib co-treatment 8 µM)?
The cell viability was 1.06.

How did the cell viability (NHEM-hTERT) turn out when `O=C(/C=C/c1ccc(O)cc1)c1ccc(O)cc1O` [Isoliquiritigenin] was run?
The cell viability was 0.982.

And the cell viability (Mel-DCC-11-R; vemurafenib co-treatment 0 µM)?
The cell viability was 0.834.

What about the cell viability (Mel-DCC-11-R; vemurafenib co-treatment 8 µM) of the same molecule?
The cell viability was 1.02.
